In PubChem BioAssay (NCATS):
“And” between values parts separate entries of the source, which are not always exact repeats. Identical values can stand only once. Results filed as inconclusive are left out. More than one record can exist for a structure, and the calls need not agree. The source made the active and inactive calls. The call rests on the fitted dose curve; in most records, active means well fitted curve in the direction sought with a large enough effect; inconclusive means small, poorly fitted or top-dose-only effect, or another doubt; inactive means no such curve, though single readings can be large; an effect the other way counts as inactive or inconclusive.

Columns and labels:
[1] = target: Glutathione peroxidase 1 (Homo sapiens) (UniProt P07203); assay: Primary qHTS Assay for Inhibitors of Recombinant Selenoprotein Glutathione Peroxidase 1 (GPX1) (AID 1845191); further: nearly all actives have a fitted effect of over 65% in size; further: potency means the concentration at half of the fitted maximal effect
Method in brief: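 GPX1 10 nM, GR 100 nM, GSH 1 mM, NADPH 0.5 mM, CHP 0.5 mM (final). 30-min cpd preincubation, RT. Ex340/Em450 read t=0, t=15 min.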

[2] = target: Phospholipid hydroperoxide glutathione peroxidase GPX4 (Homo sapiens) (UniProt P36969); assay: Primary qHTS Assay for Inhibitors of Recombinant Selenoprotein Glutathione Peroxidase 4 (GPX4) (AID 1845192); further: nearly all actives have a fitted effect of over 65% in size; further: potency means the concentration at half of the fitted maximal effect
Method in brief: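 qHTS, GR-coupled: GPX4 200 nM + cpd 30 min RT → GSH 1 mM, NADPH 0.5 mM, GR 100 nM → CHP 0.5 mM start; fluor 340/450 at t0 and t15 min; no-enzyme wells as control.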

[3] = target: Metallo-beta-lactamase type 2 (Klebsiella pneumoniae) (UniProt C7C422); assay: qHTS to identify inhibitors of the New Delhi Metallo-beta-lactamase (NDM): assay validation screen against the NCATS LOPAC Collection (AID 1794843);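 further: nitrocefin turnover by NDM-1 measured as 485 nm absorbance at plateau; series mostly up to about 38 µM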
Method in brief: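 Enzyme 2 nM final, 50 mM HEPES pH 7.0, 1 uM ZnSO4, 0.01% Tween20; cpds in DMSO, preincub w/ enzyme; + nitrocefin (50 uM stock); A485 at plateau; no-enzyme column as blank.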

[4] = Quantitative High-Throughput drug screen in 47 multiple myeloma cell lines against the NCATS MIPE library collection: FR4_PLB cell viability assay (AID 1918924; further: nearly all actives have a fitted effect of over 35% in size; further: potency means the concentration at half of the fitted maximal effect)
Method in brief: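 qHTS of the MIPE 4.0 collection: 500 myeloma cells/well, 48 h drug exposure at 37C in 5% CO2, then CellTiter-Glo for 5 min at room temperature before luminescence reading.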

[5] = Quantitative High-Throughput drug screen in 47 multiple myeloma cell lines against the NCATS MIPE library collection: Delta47_JCRB cell viability assay (AID 1918925; further: nearly all actives have a fitted effect of over 45% in size; further: potency means the concentration at half of the fitted maximal effect)
Method in brief: (§1)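 Primary qHTS used for cherry-picking: cells at 500/well, library compounds for 48 h (37C, 5% CO2), luminescent ATP assay.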

[6] = Quantitative High-Throughput drug screen in 47 multiple myeloma cell lines against the NCATS MIPE library collection: EJM_DSMZ cell viability assay (AID 1918926; further: nearly all actives have a fitted effect of over 30% in size; further: potency means the concentration at half of the fitted maximal effect)
Method in brief: as §1

[7] = target: Luciferin 4-monooxygenase (Photinus pyralis) (UniProt P08659); assay: Primary firefly luciferase (FLuc) qHTS assay for identification of artifact compounds. (AID 1845220); conditions: outcome: dose series up to 54.1 µM unless noted; further: nearly all actives have a fitted effect of over 60% in size
Method in brief: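 Reaction readout was CCD-imaged luminescence, taken 5 min after adding 10 nM purified firefly enzyme to compound-treated wells holding 10 uM luciferin and ATP in pH 7.6 buffer.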

[8] = Primary fluorescence-based thiol-reactive (MSTI) qHTS assay for identification of artifact compounds. (AID 1845221);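 further: series mostly up to about 54 µM; thiol-reactive compounds lower the probe fluorescence signal; nearly all actives have a fitted effect of over 65% in size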
Method in brief: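 Curve-fitted percent inhibition (4-parameter Hill) derived from fluorescence, Ex 525/Em 598 nm, scaled with Acetyl-MSTI and MSTI; 1 h incubation at room temperature.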

[9] = tested on: Nanoluciferase (engineered Oplophorus gracilirostris luciferase); assay: Primary Nanoluciferase (NLuc) qHTS assay for identification of artifact compounds. (AID 1845222);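 further: NLuc secreted into diluted conditioned medium of S16 cells; series mostly up to about 54 µM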
Method in brief: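 Concentration-response data were obtained by luminescence after 5 min with Nano-Glo substrate at 1:100. The enzyme was diluted S16 NLuc-expressing cell medium, preincubated with compound for 15 min at RT. Curves were fitted with a 4-parameter Hill model.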

[10] = Primary redox qHTS assay for identification of artifact compounds. (AID 1845223)
Method in brief: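 Redox-cycling detection via DTT (250 uM final) oxidation coupled to Amplex Red (25 uM)/HRP (250 mU/mL) in HBSS. 15 min preincubation plus 30 min after DTT, room temperature. Ex/Em 525/598 nm; 4-parameter Hill fit against DMSO and 10 uM DA3003.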

Measured: Potency

Sequence of Metallo-beta-lactamase type 2 (Klebsiella pneumoniae) (C7C422 whole entry, looked up): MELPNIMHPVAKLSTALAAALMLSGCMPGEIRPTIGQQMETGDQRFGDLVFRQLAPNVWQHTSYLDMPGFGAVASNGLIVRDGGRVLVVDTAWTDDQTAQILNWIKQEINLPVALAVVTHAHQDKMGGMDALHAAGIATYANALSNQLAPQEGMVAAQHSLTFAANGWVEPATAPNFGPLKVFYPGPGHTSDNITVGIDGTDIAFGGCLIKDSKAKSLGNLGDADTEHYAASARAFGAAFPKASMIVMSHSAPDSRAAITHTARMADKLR
Sequence of Glutathione peroxidase 1 (Homo sapiens) (P07203 whole entry, looked up): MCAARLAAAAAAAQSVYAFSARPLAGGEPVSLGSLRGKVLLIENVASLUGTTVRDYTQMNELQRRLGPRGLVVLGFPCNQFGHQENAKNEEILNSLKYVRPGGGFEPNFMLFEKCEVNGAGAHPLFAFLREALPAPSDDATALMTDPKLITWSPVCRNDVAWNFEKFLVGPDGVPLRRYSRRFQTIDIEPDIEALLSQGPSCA
Sequence of Phospholipid hydroperoxide glutathione peroxidase GPX4 (Homo sapiens) (P36969 whole entry, looked up): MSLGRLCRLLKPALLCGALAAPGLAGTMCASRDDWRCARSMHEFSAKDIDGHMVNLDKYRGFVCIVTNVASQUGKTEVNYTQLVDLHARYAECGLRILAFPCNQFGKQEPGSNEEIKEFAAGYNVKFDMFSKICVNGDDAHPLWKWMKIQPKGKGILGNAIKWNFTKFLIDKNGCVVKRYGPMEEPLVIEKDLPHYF

Cc1cc(O)ccc1Cl
inactive: [1] | [2]

COc1ccc2c(c[n+](C)c3c4cc5c(cc4ccc23)OCO5)c1OC
inactive: [3] | [1] | [2]
active: [4] 4.18 µM | [5] 9.35 µM | [6] 2.96 µM

CC(C)(C)NC[C@H](O)c1ccc(O)cc1Cl
inactive: [1] | [2] | [7] | [8] | [9] | [10]

C1CCC(NC2CCCCC2)CC1
inactive: [1] | [2]

O=[N+]([O-])c1ccc([As](=O)(O)O)cc1
inactive: [1] | [2]

CC(=O)NCCc1c[nH]c2ccccc12
inactive: [3] | [1] | [2] | [7] inactive [at 86.2 µM] | [9] | [10]

CC[C@@H](C(N)=O)N1CCCC1=O
inactive: [3] | [1] | [2] | [4] | [5] | [6]

Oc1ccc2c3c1O[C@H]1c4[nH]c5c(c4C[C@@]4(O)[C@@H](C2)N(CC2CC2)CC[C@]314)C[C@@]1(O)[C@H]2Cc3ccc(O)c4c3[C@@]1(CCN2CC1CC1)[C@H]5O4
inactive: [3] | [1] | [2] | [4] | [5] | [6]

COC(=O)c1cncn1C(C)c1ccccc1 (stereo not drawn)
inactive: [1] | [2]

C[C@]12N[C@H](Cc3ccccc31)c1ccccc12
inactive: [1] | [2]

COC(=O)[C@@H](N)CCCN=C(N)N[N+](=O)[O-]
inactive: [3] | [1] | [2] | [4] | [5] | [6]

O=C(O)C(Cl)Cl
inactive: [1]

CCCCCCCCCCCCCCCC[N+](C)(C)C
inactive: [1] | [2]

C/C=C(/C)C(=O)O[C@H]1C(C)=C2[C@H]([C@@H]1OC(=O)CCCCCCC)[C@@](C)(OC(C)=O)C[C@H](OC(=O)CCC)[C@@]1(O)[C@H]2OC(=O)[C@@]1(C)O
inactive: [1] | [2] | [7] | [8] | [9] | [10]

CCC(=O)O[C@@H]1C=C2CCC3C(CCC4(C)C3CC[C@@H]4OC(=O)CC)C2CC1 (stereo partly drawn)
inactive: [1] | [2]

CC[C@@]1(O)C(=O)OCc2c1cc1n(c2=O)Cc2cc3ccccc3nc2-1
inactive and 9.04 µM (active): [2]
inactive: [3] | [1]
active: [4] 0.296 µM | [5] 0.0743 µM

S=C(SSC(=S)N1CCCCC1)N1CCCCC1
active: [1] 12.8 µM

O=C(O)COc1ccccc1
inactive: [1] | [2]

CC[N+]1(CCOC(=O)C(O)(c2ccccc2)c2ccccc2)CCCCC1
inactive: [1] | [2]

O=C(N[C@H]1CN2CCC1CC2)c1ccc(Cl)cc1
not listed: [5]
inactive: all other assays above

CNCCc1c[nH]c2ccc(O)cc12
inactive: [1] | [2]

COC1=C[C@@H]2[C@@H]3Cc4ccc(OC)c(O)c4[C@]2(CCN3C)CC1=O
active: [5] 3.32 µM
not listed: [3] | [4] | [6]
inactive: all other assays above

CCOC(=O)c1c(C(C#N)=CN)c2ccc(Cl)c(Cl)c2n1C
inactive: [1] | [2] | [4] | [5]

COCC1(CO)C(=O)C2CCN1CC2 (stereo not drawn)
active: [4] 16.6 µM
inactive: [1] | [2]

CC1(N2CCC(n3c([C@@H]4CCCNC4)nc4ccccc43)CC2)CCCCCCC1
active: [4] 23.5 µM | [5] 13.2 µM
not listed: [3] | [6]
inactive: all other assays above

O=C(Oc1ccc([N+](=O)[O-])cc1)N1CCN(Cc2cccc(Oc3ccccc3)c2)CC1
inactive: [1] | [2] | [7] | [9] | [10] | [4]

Cc1ccccc1-n1c(Cn2ncc3c(N)ncnc32)nc2cccc(C)c2c1=O
active: [4] 4.69 µM | [5] 0.209 µM | [6] 16.6 µM
not listed: [3]
inactive: all other assays above

CCCC[N+]1(C)[C@H]2CC(OC(=O)[C@H](CO)c3ccccc3)C[C@H]1[C@H]1O[C@H]12 (stereo partly drawn)
inactive: [1] | [2] | [4] | [5]

C[C@](O)(COc1ccc(C#N)cc1)C(=O)Nc1ccc(C#N)c(C(F)(F)F)c1
inactive: [1] | [2] | [4]

O=c1[nH]c2ccc(Cl)cc2c(N[C@@H]2CN3CCC2CC3)c1-c1nc2ccccc2[nH]1
active: [4] 0.0743 µM | [5] 0.0935 µM | [6] 0.418 µM
not listed: [3]
inactive: all other assays above

CCNC(=O)C[C@@H]1N=C(c2ccc(Cl)cc2)c2cc(OC)ccc2-n2c(C)nnc21
active: [5] 0.418 µM | [6] 1.05 µM
inactive: [1] | [2] | [7] | [8] | [10]
